An excerpt weighted towards active compounds, which were near 12% of everything screened.
Sfp PPTase inh – Sfp phosphopantetheinyl transferase inhibition; Q9F4F7; Biochemical Sfp PPTase activity, qHTS; Potency, µM, most hits filed as inhibitors; 310,000 tested, 3.5% active; AID 1490;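 also: the enzyme is Sfp with the accession as filed and its product quenches rhodamine fluorescence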
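With Hepes-Na pH 7.6 buffer containing 10 mM MgCl2, Sfp (15 nM) modified BHQ-2-YbbR (12.5 uM) using rhodamine-CoA (5 uM). Two reads 30 minutes apart at 525/598 nm yielded each well's rate.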
HP1b binding inh – HP1-beta chromodomain-methylated histone interaction inhibition; P83916; AlphaScreen HP1-beta / biotin-H3K9me3 peptide binding; Potency, µM (top dose mostly 114 µM), most hits filed as inhibitors; 390,000 tested, 0.56% active; also: nearly all actives have a fitted effect of over 70% in size
Target sequence (P83916 whole entry, looked up): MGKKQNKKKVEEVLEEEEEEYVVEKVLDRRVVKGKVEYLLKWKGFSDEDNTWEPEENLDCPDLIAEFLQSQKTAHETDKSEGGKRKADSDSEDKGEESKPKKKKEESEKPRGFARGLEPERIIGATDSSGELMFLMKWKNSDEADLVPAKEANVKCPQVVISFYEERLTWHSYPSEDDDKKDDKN
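HP1-beta protein (50 nM final) preincubated 30 min at room temperature with biotinylated H3(1-18)K9me3 peptide (50 nM) in PBS pH 7.4, 0.01% Tween-20, then compound added for 30 min. AlphaScreen streptavidin donor/nickel chelate acceptor beads (10 ug/mL final), 30 min dark, luminescence read.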
BAZ2B inh – BAZ2B (human) inhibition; AlphaScreen BAZ2B-H3K14Ac peptide displacement; Potency, µM (series often up to 114 µM), most hits filed as inhibitors; 360,000 tested, 4.4% active; AID 504333; also: nearly all actives have a fitted effect of over 60% in size
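Protein-peptide AlphaScreen: BAZ2B 50 nM, b-H3K14Ac 50 nM, 1x PBS pH 7.4 + 0.01% Tween-20. Preincubation 30 min RT; cpd 30 min RT (top 110 uM); beads 20 min RT, light-protected.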
L3MBTL1 inh – inhibitors of human L3MBTL1; Q9Y468; AlphaScreen L3MBTL1–H3K9me1 peptide binding; Potency, µM (highest dose often 57.1 µM), actives largely listed as inhibitors; 230,000 tested, 0.66% active; AID 485360; also: nearly all actives have a fitted effect of over 60% in size
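AlphaScreen assay: L3MBTL1 (50 nM final) was preincubated 30 min at room temperature with biotinylated H3(1-15)K9me1 peptide (75 nM final), then 30 min with library compounds; streptavidin donor and nickel chelate acceptor beads (10 ug/mL final) added, 30 min dark.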
G9a block – inhibitors of human histone lysine methyltransferase G9a; 350,000 tested, 8.8% active; Q96KQ7; Potency, µM (highest dose often 102 µM), actives largely listed as inhibitors; AID 504332; G9a H3K9 monomethylation, AlphaScreen, 2 h; also: nearly all actives have a fitted effect of over 75% in size
Target sequence (Q96KQ7 913-1193 limits assumed): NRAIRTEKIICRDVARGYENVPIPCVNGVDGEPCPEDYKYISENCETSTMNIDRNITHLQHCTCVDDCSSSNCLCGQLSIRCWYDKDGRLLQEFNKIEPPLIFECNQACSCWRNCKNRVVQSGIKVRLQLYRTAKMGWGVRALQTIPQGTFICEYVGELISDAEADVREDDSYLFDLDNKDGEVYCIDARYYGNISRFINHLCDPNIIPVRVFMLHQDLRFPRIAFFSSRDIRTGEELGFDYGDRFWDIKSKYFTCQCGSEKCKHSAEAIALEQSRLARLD
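Using a bead-based AlphaScreen, monomethylated H3K9 product from 2 h room-temperature reactions (G9a 20 nM, peptide 500 nM, SAM 20 uM) was detected with 0.5 ug/mL rabbit anti-H3K9me1 antibody.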
JMJD2A Tudor – inhibitors of human JMJD2A Tudor domain; 390,000 tested, 4.4% active; AlphaScreen JMJD2A-Tudor / H3K4me3 peptide binding; Potency, µM (highest dose often 114 µM), usual class: inhibitors; O75164; also: nearly all actives have a fitted effect of over 50% in size
Hits are given with their value; i = inactive; ? = inconclusive; nt = not tested or not shown; ! = a repeat was not active; [ ] = remark or other dose. Calls follow the shape of the dose curve; as a rule, active = well fitted curve in the direction sought with a large enough effect; inconclusive = small, poorly fitted or top-dose-only effect, or another doubt; inactive = no such curve, though single readings can be large; an effect the other way counts as inactive or inconclusive.

SMILES | Sfp PPTase inh | HP1b binding inh | BAZ2B inh | L3MBTL1 inh | G9a block | JMJD2A Tudor
O=C1C(=C(O)c2ccccc2)C(=O)c2ccccc21 | i | i | i | i | ? | 89.1µM
COc1cccc(C(=O)N/N=C/c2ccc(OC)c(COc3ccccc3C(N)=O)c2)c1 | i | i | i | nt | i | i
O=S(=O)(Nc1ccc(N2CCCCC2)cc1)c1ccccc1 | i | ? | 50.1µM | i | ? | ?
COc1ccc(-c2sc(Nc3ccccc3)n[n+]2-c2ccccc2)cc1Br | nt | i | 50µM | i | i[12.7 µM] | 79µM
COc1cccc(CNC(=O)N2CCC(CN3CCC(C)CC3)CC2)c1 | nt | i | i | nt | i | i
C#CCOCCOCCOCCNc1nc(N2CCN(C(=O)[C@H](CCCCN)n3cc(CN)nn3)CC2)nc(N2CCN(C(=O)[C@H](CCC(=O)O)n3cc([C@@H](N)CCSC)nn3)CC2)n1 | nt | i | nt | i | nt | 89.1µM
COc1ccccc1CNC(=O)CCc1c(C)nc2c(c(C)nn2-c2ccc(C)c(C)c2)c1C | nt | i | i | nt | i | i
Cc1ccc(Cl)cc1NC(=O)COCc1cc(-c2ccco2)on1 | nt | i | i | nt | ? | i
COc1ccc(/C=C/C(=O)NCc2ccccn2)cc1 | i | i | i | i | i | i
COc1ccc(NC(=O)CSc2nnc(N)s2)cc1 | i | i | i | i | 79µM! | i
COc1cc(OC)c(NS(=O)(=O)c2c(C(=O)N3CCC(C)CC3)c(C)n(C)c2C)cc1Cl | nt | i | i | nt | i | i
COc1ccc(N=C(N)SCc2ccccn2)cc1 | ? | ? | ? | i | 16µM | 50µM
Cc1cccc(-c2noc(C3CC(=O)N(c4ccc5c(c4)OCCO5)C3)n2)c1 (stereo unspecified) | nt | i | i | nt | i | i
CCOC(=O)c1cnc(SCC(=O)Nc2ccc(N3CCOCC3)cc2)nc1N | i | nt | i | nt | 25µM | nt
C#CCOCCOCCOCCNc1nc(N2CCN(C(=O)[C@H]([C@@H](C)CC)n3cc([C@@H](N)Cc4ccc(O)cc4)nn3)CC2)nc(N2CCN(C(=O)[C@H](CCCCN)n3cc([C@@H](N)CO)nn3)CC2)n1 | i | nt | 50.1µM | i | ? | nt
C=CCc1cccc(/C=N/NC(=O)CNc2ccccc2)c1O | i | i | i | nt | i | i
O=C(Cn1nc(-c2ccc(Cl)cc2)ccc1=O)NCCc1ccccc1 | nt | i | i | nt | i | i
COCCN1CN=C(Nc2nc3ccccc3o2)NC1 | i | i | i | i | 70.8µM | ?
Cc1nn(-c2ccccc2)c(C)c1S(=O)(=O)O | i | i | ? | i | 45µM | i
O=C(c1cc(-c2ccc(Br)cc2)n[nH]1)N1CCN(C(=O)c2ccccc2Br)CC1 | i | i | i | nt | i | i
Cc1ccccc1NC(=O)CC1SCCNC1=O (stereo unspecified) | 22.4µM | i | i | i | i | i
Cc1nc(N)sc1-c1csc(N(C)c2ccc(O)cc2)n1 | i | i | i | i | 44.7µM | 56.2µM
O=S(=O)(c1cccc2cccnc12)N1CCCCC1 | i | i | i | nt | nt | i
Cc1nc2ccccn2c1C(=O)N/N=C/c1ccccc1 | i | i | i | nt | i[2.33 µM] | i
CCC1CCCCN1CCCCOc1cccc(Cl)c1 (stereo unspecified) | i | ? | ? | nt | i | 18µM
SMILES | Sfp PPTase inh | HP1b binding inh | BAZ2B inh | L3MBTL1 inh | G9a block | JMJD2A Tudor
Cc1cccc2sc(N(CCN(C)C)C(=O)C3CCN(S(=O)(=O)c4cccs4)CC3)nc12 | nt | ? | 50µM | i | 32µM | 56µM
Cc1ccc2oc3c(c(=O)c2c1)C1(C(=O)N(C)c2ccccc21)N(CCCO)C3=O (stereo unspecified) | nt | i | i | nt | i | i
CC(=O)N1CCN(c2nc(-c3ccco3)c3c(c2C#N)CC(C)(C)SC3)CC1 | 45µM | i | i | i | i | i[11.4 µM]
COCC(=O)N/N=C/c1c(C)[nH]n(-c2ccccc2)c1=O | i | i | i | nt | i | 79µM
Cc1ccc(C(=O)OCC(=O)Nc2nc(-c3ccccc3)cs2)cc1NC(=O)c1ccco1 | i | i | i | i | i | i
Cc1ccc(-c2nn(Cc3ccccc3)cc2C(=O)NCC2CCCO2)cc1 (stereo unspecified) | nt | i | i | i | i | i
Oc1ccc(C23CC4CC(CC(C4)C2)C3)cc1O | 79µM | ? | ? | nt | 0.71µM | 22µM
CCCCn1c(N)c(N(CCOC)C(=O)c2cc3c(s2)CCC(C)C3)c(=O)[nH]c1=O (stereo unspecified) | nt | i | i | i | 35µM | i
O=S(=O)(c1ccc(Br)cc1Cl)N1CCN(CCO)CC1 | i | i | nt | i | ? | i
Cc1cc(NC(=O)CCn2c(=O)c3cccn3c3cccnc32)ccc1Br | nt | i | i | nt | i | i
COc1ccc(CNc2ccc3c(c2)CCC3)cc1Br | i | i | i | nt | 35µM | i
N#CCC(=O)N/N=C/c1ccc(N2N=C(c3ccccc3)CC2c2ccccc2)cc1 (stereo unspecified) | i | i | i | nt | i[12.7 µM] | i
Cc1ccc(C(=O)Nc2sc3c(c2C(=O)O)CCC(C)C3)o1 (stereo unspecified) | nt | i | nt | i | nt | i
CCOc1ccccc1NC(=O)c1cnc2n(c1=O)CCS2 | i | i | i | i | 79µM | i
CC(C)C[C@@H]1NC(=O)[C@H](Cc2ccc(O)cc2)NC(=O)[C@H](CCC(N)=O)NC(=O)c2cc([N+](=O)[O-])cc(I)c2NCC[C@@H](C(N)=O)NC1=O | i | nt | 50µM | i | 7.1µM | nt
CC(=O)c1cccc(OCC(=O)c2cc(C)n(-c3cc(C)on3)c2C)c1 | i | i | ? | i | 50.1µM | i
CN1C(=O)N(C)C2(c3ccccc3)Nn3c(s/c(=C/c4ccco4)c3=O)=NC12c1ccccc1 (stereo unspecified) | i | ? | ? | nt | ? | i
COc1ccccc1NC(=O)c1cc2ccc(O)cc2o/c1=N\O | i | i | i | i | ? | ?
O=C(NCc1ccco1)c1ccc(COc2ccccc2Cl)cc1 | i | i | i | i | ? | 56µM
CCOC(=O)CSc1nc2ccc(NC(=O)COc3ccc(F)cc3)cc2s1 | nt | i | i | nt | i | i
CN1CCN/C1=C(/C(Cl)=C(Cl)Cl)[N+](=O)[O-] | i | i | i | nt | 13µM | ?
CCC(C)C(=O)Nc1nnc(CCc2ccccc2)s1 (stereo unspecified) | i | i | i | i | nt | 70.8µM
O=C(COC(=O)c1ccccc1-n1cnnn1)c1ccc(F)c(F)c1 | nt | i | i | i | ? | i
Cc1cc(C)c2sc(NC(=O)C3CC3)nc2c1 | i | i | i | i | nt | i
Cc1ccc(S(=O)(=O)CC(=O)Nc2nc3ccccc3s2)cc1 | i | i | i | nt | i | i
N#Cc1cc(-c2ccccc2)nn1-c1ccccc1 | 18µM | 25µM | ? | i | ? | 8.9µM
Fc1ccc(NC(=S)Nc2nccs2)cc1 | ? | i | i | i | ? | i
CC[N+]1(CC(O)COC2CC(C)CC(C)(C)C2)CCOCC1 (stereo unspecified) | i | i | i | nt | i[12.7 µM] | 20µM

Compound activity (PubChem BioAssay)
